Measured values taken from PubChem BioAssay AID1159580 (chemical genetic matrix, 2015).
Several values for one entry are separate records, joined by “and”; a condition that tells them apart may be missing. Equal entries are not always repeated. The whole screen tested about 5,500 compounds, of which about 2,000 (36%) were called active. Inconclusive results (about 18%) are left out. Rule as the data show it: active = normalized growth mostly below about 0.91 (no sharp cut-off); inconclusive = no clear call, values can overlap the other calls; inactive = mostly above about 0.92. This is one part of the list.

Test: chemical genetic growth profiling, strain panel (AID 1159580);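 also: tested at 20 µM; growth read once vehicle control cultures reached saturation at 30 °C; 1 = growth at the plate median or of vehicle wells; lower values mean less growth of the strain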
Conditions: S. cerevisiae deletion strains, growth OD

Measured: normalized growth

C[C@]12CCC3c4ccc(OC(=O)c5ccccc5)cc4CCC3C1CCC2=O (stereo not given in full)
inactive: locus YAL013W, strain DEP1, active compounds read low 0.986 | locus YAL021C, strain ccr4, active compounds read low 1 | locus YAL026C, strain drs2, active compounds read low 0.989 | locus YAL030W, strain snc1, active compounds read low 0.99 | locus YBL061C, strain skt5, active compounds read low 0.987 | locus YBR009C, strain hhf1, active compounds read low 0.972 | locus YBR021W, strain FUR4, active compounds read low 0.981 | locus YBR023C, strain chs3, active compounds read low 0.984 | locus YBR171W, strain sec66, active compounds read low 0.977 | locus YBR229C, strain ROT2, active compounds read low 1 | locus YBR231C, strain swc5, active compounds read low 0.987 | locus YBR279W, strain paf1, active compounds read low 0.988 | locus YCL011C, strain gbp2, active compounds read low 0.987 | locus YCL016C, strain dcc1, active compounds read low 0.985 | locus YCL029C, strain bik1, active compounds read low 0.996 | locus YCL061C, strain MRC1, active compounds read low 0.988 | locus YCL069W, strain vba3, active compounds read low 0.986 | locus YCR088W, strain abp1, active compounds read low 0.984 | locus YDL005C, strain med2, active compounds read low 0.987 | locus YDL035C, strain GPR1, active compounds read low 0.986 | locus YDL040C, strain nat1, active compounds read low 0.993 | locus YDL074C, strain BRE1, active compounds read low 0.974 | locus YDL101C, strain DUN1, active compounds read low 1 | locus YDL185W, strain tfp1, active compounds read low 0.951 | locus YDL192W, strain arf1, active compounds read low 1.02 | locus YDR001C, strain nth1, active compounds read low 0.986 | locus YDR069C, strain doa4, active compounds read low 0.98 | locus YDR101C, strain arx1, active compounds read low 0.969 | locus YDR137W, strain rgp1, active compounds read low 1 | locus YDR159W, strain sac3, active compounds read low 0.968 | locus YDR162C, strain NBP2, active compounds read low 1.01 | locus YDR195W, strain ref2 0.934 | locus YDR297W, strain sur2, active compounds read low 0.985 | locus YDR318W, strain mcm21, active compounds read low 1.02 | locus YDR334W, strain swr1, active compounds read low 0.986 | locus YDR335W, strain msn5, active compounds read low 0.982 | locus YDR388W, active compounds read low 0.992 | locus YDR392W, strain spt3, active compounds read low 0.864 | locus YDR502C, strain sam2, active compounds read low 1 | locus YEL003W, strain gim4, active compounds read low 0.977 | locus YEL037C, strain rad23, active compounds read low 0.98 | locus YEL061C, strain CIN8 (second series), active compounds read low 0.981 | locus YEL061C, strain CIN8, active compounds read low 1 | locus YER015W, strain faa2, active compounds read low 0.991 | locus YER016W, strain bim1, active compounds read low 0.969 | locus YER110C, active compounds read low 0.982 | locus YER111C, strain swi4, active compounds read low 0.974 | locus YER155C, strain BEM2 (second series), active compounds read low 0.974 | locus YER155C, strain BEM2, active compounds read low 0.996 | locus YER167W, strain BCK2, active compounds read low 1.01 | locus YFR010W, strain ubp6, active compounds read low 0.993 | locus YGL078C, strain dbp3, active compounds read low 1.01 | locus YGL086W, strain mad1, active compounds read low 0.972 | locus YGL167C, strain pmr1, active compounds read low 0.965 | locus YGL173C, strain kem1, active compounds read low 0.988 | locus YGL227W, strain vid30, active compounds read low 0.986 | locus YGL240W, strain doc1, active compounds read low 0.99 | locus YGL248W, strain PDE1, active compounds read low 1.02 | locus YGL253W, strain hxk2, active compounds read low 0.976 | locus YGR135W, strain pre9, active compounds read low 1.03 | locus YGR252W, strain gcn5, active compounds read low 1.2 | locus YHR013C, strain ard1, active compounds read low 0.939 | locus YHR027C, strain rpn1, active compounds read low 0.996 | locus YHR030C, strain SLT2, active compounds read low 0.991 and 1.06 | locus YHR079C, strain IRE1 (second series), active compounds read low 0.997 | locus YHR079C, strain IRE1, active compounds read low 1.07 | locus YHR094C, strain hxt1, active compounds read low 0.999 | locus YHR129C, strain ARP1, active compounds read low 0.997 | locus YHR142W, strain chs7, active compounds read low 0.996 | locus YHR200W, strain rpn10, active compounds read low 0.994 | locus YIL066C, strain RNR3, active compounds read low 1 | locus YIL073C, strain SPO22, active compounds read low 0.933 | locus YIL125W, strain kgd1, active compounds read low 1 | locus YIR030C, strain dcg1, active compounds read low 1.01 | locus YJL092W, strain hpr5, active compounds read low 0.98 | locus YJL095W, strain BCK1 (second series), active compounds read low 0.992 | locus YJL095W, strain BCK1, active compounds read low 1.05 and 1.07 | locus YJL115W, strain asf1, active compounds read low 0.995 | locus YJL129C, strain trk1, active compounds read low 0.979 | locus YJL134W, strain LCB3, active compounds read low 0.987 | locus YJL154C, strain vps35, active compounds read low 0.986 | locus YJL164C, strain tpk1, active compounds read low 0.977 | locus YJL166W, strain qcr8, active compounds read low 0.983 | locus YJL168C, strain set2, active compounds read low 0.996 | locus YJL187C, strain SWE1 (second series), active compounds read low 1.01 | locus YJL187C, strain SWE1, active compounds read low 0.996 | locus YJR043C, strain POL32, active compounds read low 1.01 | locus YJR066W, strain TOR1, active compounds read low 1.01 | locus YJR075W, strain HOC1, active compounds read low 0.998 | locus YKL009W, strain mrt4, active compounds read low 0.977 | locus YKL068W, active compounds read low 0.975 | locus YKL085W, strain MDH1 (second series), active compounds read low 1.01 | locus YKL085W, strain MDH1, active compounds read low 1.01 | locus YKL160W, strain elf1, active compounds read low 1.01 | locus YKR001C, strain vps1, active compounds read low 0.993 | locus YKR026C, strain gcn3, active compounds read low 0.978 | locus YKR091W, strain srl3, active compounds read low 0.986 | locus YLL001W, strain dnm1, active compounds read low 0.998 | locus YLL026W, active compounds read low 0.984 | locus YLL041C, strain sdh2, active compounds read low 0.989 | locus YLR027C, strain aat2, active compounds read low 0.998 | locus YLR039C, strain RIC1, active compounds read low 1.01 | locus YLR058C, strain SHM2, active compounds read low 1.01 | locus YLR102C, strain apc9, active compounds read low 0.993 | locus YLR113W, strain HOG1, active compounds read low 1 | locus YLR221C, strain rsa3, active compounds read low 1.01 | locus YLR258W, strain gsy2, active compounds read low 0.971 | locus YLR262C, strain YPT6 (second series), active compounds read low 0.94 | locus YLR262C, strain YPT6, active compounds read low 0.959 | locus YLR268W, strain sec22, active compounds read low 0.972 | locus YLR320W, strain mms22, active compounds read low 0.98 | locus YLR330W, strain CHS5, active compounds read low 0.984 | locus YLR342W, strain FKS1 (second series), active compounds read low 1.01 | locus YLR342W, strain FKS1, active compounds read low 0.979 | locus YLR357W, strain rsc2, active compounds read low 0.947 | locus YLR370C, strain arc18, active compounds read low 0.99 | locus YLR371W, strain rom2, active compounds read low 1 | locus YLR384C, strain iki3, active compounds read low 0.985 | locus YLR418C, strain cdc73, active compounds read low 1.07 | locus YML016C, strain PPZ1, active compounds read low 0.998 | locus YML032C, strain rad52, active compounds read low 1.03 | locus YML120C, strain ndi1, active compounds read low 0.986 | locus YML124C, strain tub3, active compounds read low 1.01 | locus YMR058W, strain fet3, active compounds read low 0.985 | locus YMR078C, strain ctf18, active compounds read low 1.01 | locus YMR125W, strain sto1, active compounds read low 0.978 | locus YMR129W, active compounds read low 0.969 | locus YMR205C, strain PFK2, active compounds read low 0.949 | locus YMR223W, strain ubp8, active compounds read low 1.04 | locus YMR231W, strain pep5, active compounds read low 0.979 | locus YMR263W, strain SAP30, active compounds read low 0.997 | locus YMR307W, strain GAS1, active compounds read low 1.22 | locus YNL067W, strain RPL9B, active compounds read low 1.02 | locus YNL071W, strain lat1, active compounds read low 0.993 | locus YNL128W, strain TEP1, active compounds read low 0.971 | locus YNL153C, strain GIM3, active compounds read low 1.02 | locus YNL183C, strain NPR1, active compounds read low 1.01 | locus YNL209W, strain ssb2, active compounds read low 0.989 | locus YNL233W, strain BNI4, active compounds read low 1.01 | locus YNL248C, strain rpa49, active compounds read low 1.01 | locus YNL250W, strain rad50, active compounds read low 0.96 | locus YNL271C, strain bni1, active compounds read low 1.02 | locus YNL298W, strain CLA4, active compounds read low 1.01 | locus YNL307C, strain MCK1, active compounds read low 0.996 | locus YNL322C, strain KRE1 (second series), active compounds read low 0.994 | locus YNR049C, strain mso1, active compounds read low 0.98 | locus YNR052C, strain pop2, active compounds read low 1.02 | locus YOL012C, strain htz1 1.22 | locus YOL147C, strain pex11, active compounds read low 0.998 | locus YOR001W, strain rrp6, active compounds read low 1.01 | locus YOR061W, strain CKA2, active compounds read low 1.01 | locus YOR069W, strain VPS5, active compounds read low 0.993 | locus YOR070C, strain gyp1, active compounds read low 0.984 | locus YOR080W, strain dia2, active compounds read low 0.983 | locus YOR083W, strain WHI5, active compounds read low 1.03 | locus YOR106W, strain vam3, active compounds read low 1.04 | locus YOR136W, strain idh2, active compounds read low 0.992 | locus YOR144C, strain elg1, active compounds read low 0.998 | locus YOR184W, strain ser1, active compounds read low 0.975 | locus YOR231W, strain MKK1, active compounds read low 1.08 | locus YOR265W, strain rbl2, active compounds read low 0.989 | locus YOR270C, strain vph1, active compounds read low 0.99 | locus YOR290C, strain snf2, active compounds read low 0.912 | locus YOR316C, strain cot1, active compounds read low 0.993 | locus YPL051W, strain arl3, active compounds read low 1.02 | locus YPL078C, strain atp4, active compounds read low 0.998 | locus YPL106C, strain sse1, active compounds read low 0.972 | locus YPL240C, strain hsp82, active compounds read low 0.997 | locus YPL241C, strain CIN2, active compounds read low 0.999 | locus YPL256C, strain CLN2, active compounds read low 1.12 | locus YPR119W, strain clb2, active compounds read low 1.01 | locus YPR141C, strain kar3, active compounds read low 1.01 | locus YPR163C, strain tif3, active compounds read low 1 | locus YPR167C, strain met16, active compounds read low 1.01 | strain wtn01, active compounds read low 0.983
